For some of these results: Results with a measured potency or affinity are listed apart.

Set-up in all cases: scale not given: direction of the effect not stated beside the values
Assay [1] addresses Protein translocase subunit SecA (Escherichia coli (strain K12)) (UniProt P10408). Nature of the assay: Assay to Identify E. coli SecA ATPase Inhibitors. Particulars: 30 µM. It counts as functional.
Assay [2] concerns the target T1, Ubiquitin-activating enzyme e1, putative (Leishmania donovani (strain BPK282A1)) (UniProt E9BSI1).
T1 sequence (whole entry): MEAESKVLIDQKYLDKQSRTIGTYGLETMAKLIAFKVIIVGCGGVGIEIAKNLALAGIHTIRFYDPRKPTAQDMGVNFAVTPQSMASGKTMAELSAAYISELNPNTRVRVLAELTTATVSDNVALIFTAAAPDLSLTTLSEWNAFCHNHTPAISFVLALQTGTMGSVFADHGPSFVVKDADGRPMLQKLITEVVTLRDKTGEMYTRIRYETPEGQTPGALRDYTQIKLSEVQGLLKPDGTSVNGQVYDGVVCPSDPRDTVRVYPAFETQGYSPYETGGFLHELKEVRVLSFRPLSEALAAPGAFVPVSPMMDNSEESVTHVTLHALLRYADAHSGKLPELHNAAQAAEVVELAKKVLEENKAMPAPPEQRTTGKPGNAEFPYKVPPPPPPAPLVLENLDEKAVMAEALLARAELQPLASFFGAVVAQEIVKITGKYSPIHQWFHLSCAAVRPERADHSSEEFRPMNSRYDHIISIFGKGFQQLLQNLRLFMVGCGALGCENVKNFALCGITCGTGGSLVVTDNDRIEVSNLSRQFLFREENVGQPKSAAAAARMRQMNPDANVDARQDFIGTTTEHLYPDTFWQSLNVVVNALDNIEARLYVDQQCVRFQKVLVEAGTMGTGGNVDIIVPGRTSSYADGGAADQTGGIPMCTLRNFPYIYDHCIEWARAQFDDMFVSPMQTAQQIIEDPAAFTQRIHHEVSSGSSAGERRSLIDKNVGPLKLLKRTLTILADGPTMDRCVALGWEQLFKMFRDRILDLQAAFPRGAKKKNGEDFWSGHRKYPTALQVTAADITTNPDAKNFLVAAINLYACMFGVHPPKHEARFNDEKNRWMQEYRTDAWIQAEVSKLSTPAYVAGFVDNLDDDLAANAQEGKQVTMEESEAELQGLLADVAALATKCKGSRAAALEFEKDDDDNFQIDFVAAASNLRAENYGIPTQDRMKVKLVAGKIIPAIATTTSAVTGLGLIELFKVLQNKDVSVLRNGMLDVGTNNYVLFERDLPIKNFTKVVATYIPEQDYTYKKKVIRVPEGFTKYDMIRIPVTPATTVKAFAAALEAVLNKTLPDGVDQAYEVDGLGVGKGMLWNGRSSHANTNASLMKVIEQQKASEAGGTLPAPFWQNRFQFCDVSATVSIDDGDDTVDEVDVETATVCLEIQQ
Briefly: Leishmania donovani Ubiquitin Activating Enzyme (LdE1). Particulars: 30 µM. It counts as functional.

Assay [3] concerns the target AMP-activated protein kinase, AMPK (Homo sapiens) (UniProt P54646+O43741+P54619+Q9UGJ0+Q9Y478+Q13131+Q9UGI9). Briefly: AMP-dependent Kinase enzyme assay. An in vitro enzyme assay that detects ADP turnover that is directly proportional to AMPK activity. This uses naive AMPK that is activated during the assay with MK-8722. It counts as functional. Particulars: 30 µM.
Assay [4] has as its target Sialic acid-binding Ig-like lectin 9 (Homo sapiens) (UniProt Q9Y336). Nature of the assay: Hs-Siglec9 ALPHAscreen SOP 20170721. Particulars: 10 µM. (Alpha assays give light when donor and acceptor beads are brought close together.)
The test system of a further assay is Trypanosoma cruzi. Briefly: Trypanosoma cruzi phosphomannomutase and mannose-1-phosphate guanylyltransferase assay. The assay is classed as functional. Particulars: 10 µM.
Assay [5] deals with T2, Arginase-2, mitochondrial (Homo sapiens) (UniProt P78540).
T2 sequence (whole entry): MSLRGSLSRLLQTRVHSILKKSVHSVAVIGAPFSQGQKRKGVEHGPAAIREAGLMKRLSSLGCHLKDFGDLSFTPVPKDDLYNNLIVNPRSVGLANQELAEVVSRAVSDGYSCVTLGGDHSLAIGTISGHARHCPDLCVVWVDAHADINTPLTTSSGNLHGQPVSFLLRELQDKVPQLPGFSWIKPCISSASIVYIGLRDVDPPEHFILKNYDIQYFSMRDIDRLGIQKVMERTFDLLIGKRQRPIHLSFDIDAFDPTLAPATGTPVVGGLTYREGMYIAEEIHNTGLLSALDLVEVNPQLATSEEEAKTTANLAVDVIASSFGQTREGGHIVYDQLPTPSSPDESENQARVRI
Nature of the assay: in vitro enzyme assay to detect the production of urea directly proportional to the activity of Arginase II. Further: in the data most compounds retested in dose-response had high values. The conditions noted are these: 33.3 µM. The assay is classed as functional.

Assay [6] concerns the target T3, Proteasome subunit beta (Trypanosoma cruzi) (UniProt O96673).
T3 sequence (whole entry): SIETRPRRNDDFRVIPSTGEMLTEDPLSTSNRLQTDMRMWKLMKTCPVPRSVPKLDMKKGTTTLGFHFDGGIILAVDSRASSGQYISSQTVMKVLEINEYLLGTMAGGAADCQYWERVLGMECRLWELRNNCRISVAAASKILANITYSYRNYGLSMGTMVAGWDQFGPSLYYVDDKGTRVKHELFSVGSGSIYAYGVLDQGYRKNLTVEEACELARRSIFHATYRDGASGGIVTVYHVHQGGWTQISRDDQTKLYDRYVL
Briefly: Trypanosoma cruzi proteasome chymotrypsin-like activity (TcProtChymo) assay. Further: in the data most compounds retested in dose-response had high values. The assay is classed as functional. The conditions noted are these: 9.37 µM.

The species named for a further assay is Homo sapiens. Nature of the assay: To identify inhibition of the IFN signalling (Jak-Stat) pathway via expression of an eGFP reporter gene under the control of an IFN-stimulated response element (ISRE) containing MxA promoter. It counts as functional. Particulars: 30 µM.
Assay [7] has as its target T4, Tyrosyl-tRNA synthetase, putative (Trypanosoma cruzi (strain CL Brener)) (UniProt Q4DSP6).
T4 sequence (whole entry): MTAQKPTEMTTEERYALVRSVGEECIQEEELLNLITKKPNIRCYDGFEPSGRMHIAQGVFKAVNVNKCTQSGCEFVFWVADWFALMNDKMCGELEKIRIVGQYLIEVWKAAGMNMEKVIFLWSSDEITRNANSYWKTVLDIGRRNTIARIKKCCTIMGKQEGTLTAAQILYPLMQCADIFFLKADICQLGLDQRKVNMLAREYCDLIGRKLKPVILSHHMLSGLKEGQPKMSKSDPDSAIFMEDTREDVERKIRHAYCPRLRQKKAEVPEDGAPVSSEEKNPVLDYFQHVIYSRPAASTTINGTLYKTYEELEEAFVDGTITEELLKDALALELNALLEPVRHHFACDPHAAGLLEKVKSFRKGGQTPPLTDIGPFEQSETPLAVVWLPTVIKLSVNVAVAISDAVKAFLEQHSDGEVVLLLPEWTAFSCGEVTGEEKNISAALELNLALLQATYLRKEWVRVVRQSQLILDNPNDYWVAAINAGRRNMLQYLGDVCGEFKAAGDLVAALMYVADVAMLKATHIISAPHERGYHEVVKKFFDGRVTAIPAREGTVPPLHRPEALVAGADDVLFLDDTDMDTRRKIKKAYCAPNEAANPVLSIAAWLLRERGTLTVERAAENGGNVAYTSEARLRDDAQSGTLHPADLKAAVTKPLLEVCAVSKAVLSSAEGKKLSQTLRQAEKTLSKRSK
Briefly: Trypanosoma cruzi tyrosyl tRNA synthetase (TcYRS) _High Tyrosine SOP. Further: in the data most compounds retested in dose-response had high values. The assay is classed as functional. Particulars: 30 µM.

The target of assay [8] is T4, Tyrosyl-tRNA synthetase, putative (Trypanosoma cruzi (strain CL Brener)). Nature of the assay: Trypanosoma cruzi tyrosyl tRNA synthetase (TcYRS) SOP. The assay is classed as functional. The conditions noted are these: 30 µM.
Assay [9] concerns the target Chromo domain-containing protein 1 (Saccharomyces cerevisiae (strain ATCC 204508 / S288c) (Baker's yeast)) (UniProt P32657). Nature of the assay: ScCHD-1 Enzyme Inhibition Assay. Further: in the data most compounds retested in dose-response had high values. It counts as functional. Particulars: 30 µM.

Chromo domain-containing protein 1 (Saccharomyces cerevisiae (strain ATCC 204508 / S288c) (Baker's yeast)), sequence (P32657 whole entry, the tested form may be a part): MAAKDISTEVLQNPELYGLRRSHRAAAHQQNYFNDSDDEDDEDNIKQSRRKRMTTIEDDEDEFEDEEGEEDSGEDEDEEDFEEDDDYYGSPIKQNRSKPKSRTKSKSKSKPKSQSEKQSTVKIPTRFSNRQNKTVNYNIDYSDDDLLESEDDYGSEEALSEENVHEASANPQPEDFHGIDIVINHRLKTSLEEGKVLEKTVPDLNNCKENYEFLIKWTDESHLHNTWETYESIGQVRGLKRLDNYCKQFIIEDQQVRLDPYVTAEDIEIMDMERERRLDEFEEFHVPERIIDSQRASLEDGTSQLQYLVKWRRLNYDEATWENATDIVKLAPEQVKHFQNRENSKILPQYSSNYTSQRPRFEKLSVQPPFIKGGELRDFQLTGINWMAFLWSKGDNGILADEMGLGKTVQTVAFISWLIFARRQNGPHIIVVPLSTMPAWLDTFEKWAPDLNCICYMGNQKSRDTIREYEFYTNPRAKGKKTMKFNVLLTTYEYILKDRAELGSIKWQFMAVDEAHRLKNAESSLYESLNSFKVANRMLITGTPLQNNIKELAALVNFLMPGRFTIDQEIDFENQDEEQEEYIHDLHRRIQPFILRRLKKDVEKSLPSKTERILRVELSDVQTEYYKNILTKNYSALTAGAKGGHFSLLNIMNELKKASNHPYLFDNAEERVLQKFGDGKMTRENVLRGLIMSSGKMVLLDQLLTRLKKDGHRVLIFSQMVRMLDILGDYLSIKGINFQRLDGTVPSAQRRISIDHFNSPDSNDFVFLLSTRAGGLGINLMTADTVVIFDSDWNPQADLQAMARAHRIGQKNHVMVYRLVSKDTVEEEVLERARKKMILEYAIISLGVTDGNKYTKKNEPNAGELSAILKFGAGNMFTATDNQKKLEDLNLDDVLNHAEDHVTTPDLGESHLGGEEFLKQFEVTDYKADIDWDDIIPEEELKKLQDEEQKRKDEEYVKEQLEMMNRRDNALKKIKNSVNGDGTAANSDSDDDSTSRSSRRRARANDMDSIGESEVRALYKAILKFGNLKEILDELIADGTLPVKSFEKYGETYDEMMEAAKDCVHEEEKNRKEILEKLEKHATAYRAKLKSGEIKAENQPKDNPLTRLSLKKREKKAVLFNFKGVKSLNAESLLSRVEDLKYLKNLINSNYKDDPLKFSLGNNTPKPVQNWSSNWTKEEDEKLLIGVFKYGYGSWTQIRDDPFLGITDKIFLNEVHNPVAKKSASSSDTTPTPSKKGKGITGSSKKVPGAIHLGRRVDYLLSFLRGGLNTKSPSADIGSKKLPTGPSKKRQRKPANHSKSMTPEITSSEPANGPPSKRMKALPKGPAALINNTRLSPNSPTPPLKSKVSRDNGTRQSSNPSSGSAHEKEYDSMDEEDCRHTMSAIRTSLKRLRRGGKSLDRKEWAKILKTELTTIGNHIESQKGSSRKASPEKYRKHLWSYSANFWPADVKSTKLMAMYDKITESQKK
Protein translocase subunit SecA (Escherichia coli (strain K12)), sequence (P10408 whole entry): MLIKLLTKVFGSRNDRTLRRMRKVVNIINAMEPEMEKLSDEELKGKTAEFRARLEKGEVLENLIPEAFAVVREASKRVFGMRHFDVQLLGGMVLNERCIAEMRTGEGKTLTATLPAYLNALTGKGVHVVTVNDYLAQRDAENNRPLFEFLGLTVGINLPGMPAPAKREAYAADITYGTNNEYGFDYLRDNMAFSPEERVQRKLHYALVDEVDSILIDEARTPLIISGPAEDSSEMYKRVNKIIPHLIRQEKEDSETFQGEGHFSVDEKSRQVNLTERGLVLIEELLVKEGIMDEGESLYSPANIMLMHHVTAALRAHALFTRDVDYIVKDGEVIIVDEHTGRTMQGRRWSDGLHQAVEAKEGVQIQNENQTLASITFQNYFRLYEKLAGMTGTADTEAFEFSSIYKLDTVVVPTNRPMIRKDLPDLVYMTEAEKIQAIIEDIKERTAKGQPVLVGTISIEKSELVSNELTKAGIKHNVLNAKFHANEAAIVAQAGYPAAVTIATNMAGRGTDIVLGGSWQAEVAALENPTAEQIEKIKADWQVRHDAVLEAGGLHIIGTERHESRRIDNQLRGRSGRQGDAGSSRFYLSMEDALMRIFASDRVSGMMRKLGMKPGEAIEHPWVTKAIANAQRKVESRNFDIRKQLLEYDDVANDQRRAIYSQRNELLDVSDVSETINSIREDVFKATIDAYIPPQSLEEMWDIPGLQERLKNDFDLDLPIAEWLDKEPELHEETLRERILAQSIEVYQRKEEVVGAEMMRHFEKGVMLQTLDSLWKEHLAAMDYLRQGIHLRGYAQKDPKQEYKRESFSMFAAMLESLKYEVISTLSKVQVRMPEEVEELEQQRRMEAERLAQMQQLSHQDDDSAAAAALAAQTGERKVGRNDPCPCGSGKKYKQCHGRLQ
Sialic acid-binding Ig-like lectin 9 (Homo sapiens), sequence (Q9Y336 whole entry): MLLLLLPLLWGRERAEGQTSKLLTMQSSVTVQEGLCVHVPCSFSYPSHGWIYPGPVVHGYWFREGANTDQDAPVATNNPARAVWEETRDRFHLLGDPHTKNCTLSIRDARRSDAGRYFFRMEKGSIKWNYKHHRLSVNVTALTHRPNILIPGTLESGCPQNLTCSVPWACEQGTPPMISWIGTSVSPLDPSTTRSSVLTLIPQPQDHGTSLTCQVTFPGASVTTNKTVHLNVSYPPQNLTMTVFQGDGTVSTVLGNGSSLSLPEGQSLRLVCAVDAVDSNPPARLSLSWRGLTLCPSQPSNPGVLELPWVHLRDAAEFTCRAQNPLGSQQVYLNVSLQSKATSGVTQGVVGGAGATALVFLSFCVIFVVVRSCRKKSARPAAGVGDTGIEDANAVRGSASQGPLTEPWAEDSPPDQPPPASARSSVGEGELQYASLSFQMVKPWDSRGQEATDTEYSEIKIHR

Take `N#Cc1ccccc1OCCN1CCC(N2CCNC2=O)CC1`: the Percent Effect was -1.9% in assay [1]; 5.41% in assay [2]; -4.78% in assay [3]; 2.6% in assay [4]; 0.65% in the assay on Trypanosoma cruzi; -1.29% in assay [5]. Moreover, the Percent Effect in [6] is 6.28%; in the assay filed under Homo sapiens, 8.35%; in assay [7], 6.93%; in assay [8] it was 13.4%; in [9] it was -0.203%.
As to `COCc1nc(N(C)C)ncc1C(=O)NC(C)C`, the Percent Effect in assay [1] is -5.73%; in [2], -1.33%; in assay [3], 4.52%; in assay [4], -0.683%; in the assay with Trypanosoma cruzi, -3.54%; in assay [5], -2.99%. In addition, the Percent Effect in [6] was 4.07%; in the assay listed under Homo sapiens it was -5.53%; in assay [7], 2.12%; in assay [8] it was -2.56%; in [9] it was -0.879%.
For the compound `Cc1ccc2c(c1)c(CNC(=O)C1CCN(C(C)C)CC1)nn2C`, the Percent Effect in assay [1] was 2.34%; in assay [2], 5.41%; in assay [3], -3.84%; in assay [4] it was -0.447%; with Trypanosoma cruzi, -0.579%; in [5], -2.38%. The Percent Effect in [6] was 12.9%; in the assay listed under Homo sapiens it was -16.3%; in assay [7], 4.76%; in assay [8] it was 14.6%; in [9], -3.28%.
In the case of `CCc1cccc(N2CCC(NC(=O)c3ccc(=O)[nH]n3)CC2)c1`, the Percent Effect in assay [1] is -0.605%; in [2], 3.8%; in [3], 2.33%; in [4], 1.07%; with Trypanosoma cruzi, -4.82%; in [5] it was 4.52%. Further, the Percent Effect was 15.8% in [6]; 21% in the assay listed under Homo sapiens; 5.21% in [7]; 15.2% in assay [8]; -11.3% in [9].
On to `CC(C)N1CCC(CNCc2c[nH]nc2C(C)(C)C)C1` (stereo unspecified), for which the Percent Effect in assay [1] is -2.43%; in assay [2] it was 29.7%; in [3] it was -3.65%; in assay [4] it was -3.23%; in the assay on Trypanosoma cruzi, 5.19%; in assay [5], -14.4%. Also, the Percent Effect in assay [6] was 17.1%; in the assay listed under Homo sapiens it was 22%; in assay [7], 9.36%; in [8], 23.5%; in assay [9], -10.6%.
Regarding `CN(Cc1cc(-c2ccccc2)no1)C1CCCN(c2cccnn2)C1` (stereo unspecified), the Percent Effect in assay [1] is -6.51%; in assay [2], -20.8%; in assay [3] it was 0.498%; in [4] it was 15.7%; in the assay on Trypanosoma cruzi, -3.93%; in assay [5] it was -3.2%. Also, the Percent Effect in assay [6] is 2.37%; in the assay filed under Homo sapiens it was 7.74%; in assay [7], 15.5%; in [8], 14.6%; in assay [9] it was 18.5%.
For the compound `c1ccc(-c2cnc(CNCC3CCCN3c3cccnn3)o2)cc1` (stereo unspecified), the Percent Effect is -1.23% in assay [1]; -5.2% in assay [2]; 3.3% in [3]; -5.27% in assay [4]; 1.86% with Trypanosoma cruzi; 3.16% in [5]. Further, the Percent Effect in [6] is 15.8%; in the assay filed under Homo sapiens it was 0.932%; in assay [7], 16.2%; in assay [8], 21.2%; in assay [9], -20.7%.
For the compound `Cc1cc(C)n(Cc2cccc(C(=O)NCCN3CCOCC3)c2)n1`, the Percent Effect in [1] was 6.23%; in [2] it was 5.2%; in assay [3] it was -1.94%; in [4], 1.34%; in the assay on Trypanosoma cruzi it was -6.59%; in assay [5] it was -6.9%. Also, the Percent Effect in assay [6] is 24.3%; in the assay filed under Homo sapiens, 9.8%; in [7], 5.38%; in assay [8] it was 16.1%; in assay [9], -2.63%.
Turning to `CCn1cc(NC(=O)C2CCN(CCOC(C)C)CC2)cn1`, the Percent Effect in [1] was -6.99%; in [2] it was 7.89%; in assay [3], -2.47%; in [4] it was -0.756%; in the assay on Trypanosoma cruzi it was -6.07%; in assay [5], -3.6%. Moreover, the Percent Effect in assay [6] worked out at 3.98%; in the assay filed under Homo sapiens it was 6.54%; in [7], 2.46%; in assay [8], 3.7%; in assay [9], 0.215%.
Regarding `Cc1cc(C)n(C2CCCN(C(=O)Cc3csc(C)n3)C2)n1` (stereo unspecified), the Percent Effect in assay [1] is -3.62%; in [2] it was 0%; in [3], -2.28%; in [4] it was 17.5%; with Trypanosoma cruzi, 6.7%; in [5], 1.9%. For the same compound, the Percent Effect in assay [6] is 4.34%; in the assay filed under Homo sapiens, -6.53%; in [7], 4.43%; in [8], -3.8%; in [9], -6.83%.
With `Cc1nc(C)n(CC2CCCN(CCC(=O)N3CCCCC3)C2)n1` (stereo unspecified), the Percent Effect in assay [1] was -1.52%; in assay [2], -2.6%; in [3], 7.57%; in assay [4], -4.47%; in the assay on Trypanosoma cruzi it was -4.21%; in [5], 5.26%. Further, the Percent Effect is -0.566% in assay [6]; 20.7% in the assay listed under Homo sapiens; 0% in [7]; 0% in assay [8]; 4.58% in [9].

The values above are taken from ChEMBL document CHEMBL3988442, “University of Dundee, Small-Polar-MMV Screening Library” (2021).
